Experimental data as given in PubChem BioAssay (Tox21).
Results filed as inconclusive are left out. A call without a number means that no potency is given here. Calls of active or inactive are those of the source. The call rests on the fitted dose curve.

assay: p53 small molecule agonists, cell-based qHTS assay with rat liver microsomes: qHTS cell viability counter screen (AID 1963580); settings: p53RE-bla HCT-116 + rat microsomes, ATP viability, 16 h; series mostly up to 66 µM
Outline: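 Cytotoxicity counter screen: intracellular ATP read by CellTiter-Glo luminescence in the p53 reporter wells. HCT-116 p53RE-bla cells were treated for 16 h at 37 C alongside rat liver microsomes and NADPH, each 0.5 mg/mL final.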
Further: nearly all actives have a fitted effect of over 45% in size.

SMILES	Potency	activity change, negative = cytotoxicity
CCCc1ccc(OC)cc1	inactive	–
CCCCCCC#CC(=O)OC	inactive	–
Cc1ccc(-c2ncc(Cl)cc2-c2ccc(S(C)(=O)=O)cc2)cn1	inactive	–
COC=O	–	1.32% [at 5.99 µM] (inactive)
CCCCCCCCCCO[C@@H]1O[C@H](CO)[C@@H](O)[C@H](O)[C@H]1O	inactive	–
CCN1C=CN(C)C1C (stereo unspecified)	inactive	–
CN(C)CCOCCO	inactive	–
CCC1Nc2cc(Cl)c(S(N)(=O)=O)cc2S(=O)(=O)N1 (stereo unspecified)	inactive	–
CCCCOC(=O)CCCCC(=O)OCCCC	inactive	–
O=C1[C@@H]2[C@H]3CC[C@H](C3)[C@@H]2C(=O)N1CCCCN1CCN(c2ncccn2)CC1	inactive	–
O=C(O)CNC(=O)c1ccccc1	inactive	–
COC1CCC=CO1 (stereo unspecified)	inactive	–
CCOCCn1c(N2CCCN(C)CC2)nc2ccccc21	inactive	–
COCc1nnc(-c2ccc[n+]([O-])c2)n1-c1c(Cl)c(Cl)cc2[nH]c(=O)c(=O)[nH]c12	inactive	–
CN(C(=O)CN(CCO)CC(=O)N(C)C(C)(C)Cc1ccccc1)C(C)(C)Cc1ccccc1	inactive	–
CN(C)c1ccc(C2(c3ccc(N(C)C)cc3)OC(=O)c3cc(N(C)C)ccc32)cc1	inactive	–

assay: p53 small molecule agonists, cell-based qHTS assay: qHTS cell viability counter screen (AID 1963581); settings: p53RE-bla HCT-116 viability, ATP luminescence, 16 h; series mostly up to 66 µM
Outline: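 Viability was counter-screened in parallel with the p53 agonist reporter by measuring intracellular ATP luminescence in the same HCT-116 p53RE-bla wells after 16 h compound treatment at 37 C.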

SMILES	Potency	activity change, negative = cytotoxicity
CCCOc1ccc(S(=O)(=O)N2CCN(CC)CC2)cc1-c1nc2c(CC)n(Cc3ccccn3)nc2c(=O)[nH]1	inactive	–
COc1cc(Cl)c(OC)cc1N	inactive	–
Oc1ccccc1F	inactive	–
NCCCN1CCOCC1	inactive	–
CC(C)OC(=O)c1ccccc1C(=O)OC(C)C	inactive	–
CC1CC(OC(=O)C(O)c2ccccc2)CC(C)(C)N1C (stereo unspecified)	inactive	–
C=CC(=C)CCCC(C)(C)OC(C)=O	inactive	–
CC(=O)N[C@@H](CCC(=O)O)C(=O)O	inactive	–
CC(=O)OCC(=O)[C@H]1CC[C@H]2[C@@H]3CCC4=CC(=O)CC[C@]4(C)[C@H]3CC[C@]12C	inactive	–
CCOc1ccc2nc(S(N)(=O)=O)sc2c1	inactive	–
O=C(O)c1ccc2cc(C(=O)O)ccc2c1	inactive	–
OCCc1ccncc1	inactive	–
CN1C(CSCC(F)(F)F)Nc2cc(Cl)c(S(N)(=O)=O)cc2S1(=O)=O (stereo unspecified)	inactive	–
O=c1cc(O)c(Cl)c[nH]1	inactive	–
N#CCCNCCC#N	inactive	–
CN1CCC(=C2c3ccccc3CCc3cccnc32)CC1	inactive	–
CCO[C@H](Cc1ccc(OCCc2ccc(OS(C)(=O)=O)cc2)cc1)C(=O)O	inactive	–
CC(CC=O)CCCC(C)(C)O (stereo unspecified)	inactive	–
COc1ccc(/C=N/NC(=O)c2ccncc2)cc1OC	inactive	–
C=CCOC(=O)COCCC(C)C	inactive	–

SMILES	Potency	activity change, negative = cytotoxicity
CCOC(=O)CC(=O)c1ccccc1	inactive	–
CCOc1ccccc1OCCN[C@H](C)Cc1ccc(OC)c(S(N)(=O)=O)c1	inactive	–
CCCCCCC(C)Nc1ccc(Nc2ccccc2)cc1 (stereo unspecified)	inactive	–
O=C(NS(=O)(=O)/C=C/c1cccs1)c1ccc(F)cc1Br	inactive	–
CCCc1ccc(OC)cc1	inactive	–
CCCCCCC#CC(=O)OC	inactive	–
Cc1ccc(-c2ncc(Cl)cc2-c2ccc(S(C)(=O)=O)cc2)cn1	inactive	–
COC=O	–	-1.7% [at 5.99 µM] (inactive)
CCCCCCCCCCO[C@@H]1O[C@H](CO)[C@@H](O)[C@H](O)[C@H]1O	inactive	–
CCN1C=CN(C)C1C (stereo unspecified)	inactive	–
CN(C)CCOCCO	inactive	–
CCC1Nc2cc(Cl)c(S(N)(=O)=O)cc2S(=O)(=O)N1 (stereo unspecified)	inactive	–
CCCCOC(=O)CCCCC(=O)OCCCC	inactive	–
O=C1[C@@H]2[C@H]3CC[C@H](C3)[C@@H]2C(=O)N1CCCCN1CCN(c2ncccn2)CC1	inactive	–
O=C(O)CNC(=O)c1ccccc1	inactive	–
COC1CCC=CO1 (stereo unspecified)	inactive	–
CCOCCn1c(N2CCCN(C)CC2)nc2ccccc21	inactive	–
COCc1nnc(-c2ccc[n+]([O-])c2)n1-c1c(Cl)c(Cl)cc2[nH]c(=O)c(=O)[nH]c12	inactive	–
CN(C(=O)CN(CCO)CC(=O)N(C)C(C)(C)Cc1ccccc1)C(C)(C)Cc1ccccc1	inactive	–
CN(C)c1ccc(C2(c3ccc(N(C)C)cc3)OC(=O)c3cc(N(C)C)ccc32)cc1	inactive	–
